Source: PubChem BioAssay (EPA / NIEHS)
Results filed as inconclusive are left out. The source made the active and inactive calls. The calls were made as follows, unless noted: active = hit-call score of the fitted dose curve at least 0.9, where 1 is the maximum; inactive = score below 0.9.

Tests used:
[1] = target: Cytochrome P450 2C19 (Homo sapiens) (UniProt P33261); test: NVS_ADME_hCYP2C19: NovaScreen (NVS) CYP450-related Enzyme Activity (ADME) Assay for human CYP2C19 (AID 2283113; active = hit-call score of the fitted dose curve at least 0.9, where 1 is the maximum;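 also: potency for inhibition seen as loss of fluorescent signal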)
Method in brief: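 Compounds first screened in duplicate at 10 uM, then confirmed in concentration series. Insect-cell-expressed human CYP2C19 turned over a fluorogenic substrate, and fluorescence was read after 1 h. Inhibition taken as signal loss relative to acetonitrile.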

[2] = CEETOX_H295R_11DCORT_noMTC: CeeTox H295R High-throughput Steroidogenesis Assay for 11-Deoxycortisol (11DCORT), maximum tolerated concentration (MTC) filtered results only (AID 2283911); conditions: actives raise or lower the signal
Method in brief: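 Values carry no filtering for maximum tolerated concentration: medium from forskolin-primed (10 uM, 48 h) H295R cells after 48 h chemical exposure (0.1% DMSO) was MTBE-extracted, and 11-deoxycortisol quantified by reverse-phase HPLC-MS/MS. Fitting was bidirectional against DMSO.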

[3] = CEETOX_H295R_OHPREG_noMTC: CeeTox H295R High-throughput Steroidogenesis Assay for OH-Pregnenolone (OHPREG), maximum tolerated concentration (MTC) filtered results only (AID 2283912); conditions: actives raise or lower the signal
Method in brief: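 H295R; 10 uM forskolin 48 h pre-stim; test cpd in DMSO (0.1% final) 48 h; media MTBE-extracted, HPLC-MS/MS for OH-pregnenolone; bidirectional fit vs DMSO; no MTC (MTT) filtering.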

[4] = CEETOX_H295R_OHPROG_noMTC: CeeTox H295R High-throughput Steroidogenesis Assay for OH-Progesterone (OHPROG), maximum tolerated concentration (MTC) filtered results only (AID 2283914); conditions: actives raise or lower the signal
Method in brief: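 Medium hormone measured by reverse-phase C18 HPLC with positive electrospray MS/MS after MTBE liquid-liquid extraction. Cells had 48 h forskolin (10 uM) prestimulation, then 48 h chemical dosing. Gain or loss of signal fitted relative to DMSO baseline.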

[5] = CEETOX_H295R_CORTISOL_noMTC: CeeTox H295R High-throughput Steroidogenesis Assay for Cortisol, maximum tolerated concentration (MTC) filtered results only (AID 2283916); conditions: actives raise or lower the signal
Method in brief: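 H295R human adrenal cells prestimulated 48 h with 10 uM forskolin, then exposed 48 h to chemical in 0.1% DMSO; cortisol in medium quantified by HPLC-MS/MS; bidirectional fit vs DMSO baseline, concentrations not MTT-filtered for MTC.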

[6] = CEETOX_H295R_CORTIC_noMTC: CeeTox H295R High-throughput Steroidogenesis Assay for Corticosterone (CORTIC), maximum tolerated concentration (MTC) filtered results only (AID 2283917); conditions: actives raise or lower the signal
Method in brief: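 Corticosterone secreted into the medium was measured by reverse-phase C18 HPLC with tandem MS after MTBE extraction. Cells (H295R) had 48 h forskolin (10 uM) stimulation before 48 h chemical exposure; gain or loss of signal was fitted relative to DMSO.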

[7] = CEETOX_H295R_DOC_noMTC: CeeTox H295R High-throughput Steroidogenesis Assay for DOC, maximum tolerated concentration (MTC) filtered results only (AID 2283918); conditions: actives raise or lower the signal
Method in brief: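 H295R cells prestimulated 48 h with 10 uM forskolin, then exposed 48 h to chemical in 0.1% DMSO. 11-Deoxycorticosterone in medium measured by MTBE extraction and HPLC-MS/MS; bidirectional fit vs DMSO, no MTC filter.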

[8] = CEETOX_H295R_PROG_noMTC: CeeTox H295R High-throughput Steroidogenesis Assay for Progesterone (PROG), maximum tolerated concentration (MTC) filtered results only (AID 2283920); conditions: actives raise or lower the signal
Method in brief: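 Readout: medium progesterone by MTBE extraction, reverse-phase C18 HPLC, ESI-positive MS/MS. Human H295R cells, 10 uM forskolin pretreatment 48 h, chemical 48 h in 0.1% DMSO. Gain or loss fitted against DMSO baseline.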

DIO3 (gene 1735) = test: CCTE_GLTED_hDIO3: CCTE's human Deiodinase 3 (DIO3) Inhibition Assay, Great Lakes Toxicology and Ecology Division (GLTED) Lab (AID 2284055; active = hit-call score of the fitted dose curve at least 0.9, where 1 is the maximum;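 also: potency is for inhibition seen as loss of released iodide signal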)
Method in brief: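 Steps: incubate adenovirus-produced hDIO3 with chemical for 3 hours; detect freed iodide via cerium-arsenic Sandell-Kolthoff colorimetry; compare with DMSO baseline.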

[9] = CCTE_Mundy_HCI_Cortical_Synap_Neur_Matur_NeuriteSpotCountPerNeuron: CCTE's Synaptogenesis and Neurite Maturation Assay in rat cortical cells for Neurite Spot Count per Neuron Count, Mundy Lab (AID 2284215)
Method in brief: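 High-content imaging counts synaptophysin puncta along MAP2-labelled neurites per neuron after chemical exposure of rat cortical cells from DIV 7 to termination at DIV 12 (AraC added DIV 5). Loss of signal relative to DMSO.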

[10] = CCTE_Mundy_HCI_Cortical_Synap_Neur_Matur_SynapseCount: CCTE's Synaptogenesis and Neurite Maturation Assay in rat cortical cells for Synapse Count, Mundy Lab (AID 2284218)
Method in brief: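 Endpoint: synapses/neuron by HCI (synaptophysin puncta on MAP2-labelled neurites, Hoechst nuclei). Rat primary cortical cells, AraC DIV 5, dosed DIV 7, fixed DIV 12; DMSO negative control.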

[11] = CCTE_Mundy_HCI_Cortical_Synap_Neur_Matur_NeuriteCount: CCTE's Synaptogenesis and Neurite Maturation Assay in rat cortical cells for Neurite Count, Mundy Lab (AID 2284222);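 also: exposure from day 7 to day 12 in vitro with readout at day 12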
Method in brief: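 Rat primary cortical cells; AraC added at DIV 5, chemicals dosed with media change at DIV 7 through DIV 12. MAP2/synaptophysin/Hoechst immunostaining, high-content imaging of neurite number; fitted relative to DMSO.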

[12] = CCTE_Mundy_HCI_Cortical_Synap_Neur_Matur_CellBodySpotCount: CCTE's Synaptogenesis and Neurite Maturation Assay in rat cortical cells for Cell Body Spot Count, Mundy Lab (AID 2284223)
Method in brief: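 High-content imaging counts synaptophysin puncta on neuronal cell bodies per neuron after MAP2/synaptophysin immunostaining. Rat primary cortical cells, glia arrested with AraC at DIV 5, were exposed DIV 7–12; signal decrease measured against DMSO.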

[13] = CCTE_Mundy_HCI_Cortical_NOG_BPCount: CCTE's Neurite Outgrowth Assay in rat cortical cells for Branch Point Count, Mundy Lab (AID 2284237)
Method in brief: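 Measured 50.33 h after dosing, this morphology endpoint uses rat primary cortical cultures labelled for betaIII-tubulin. Branch points are quantified by high-content imaging, with DMSO as negative control and baseline.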

[14] = CCTE_Mundy_HCI_hNP1_Casp3_7: CCTE's Caspase-Glo 3/7 Assay in human neuroprogenitor cells for Apoptosis, Mundy Lab (AID 2284240)
Method in brief: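 Luminescent caspase-3/7 readout, 26.5 h post-dose, in human neural progenitor cells from WA09 embryonic stem cells. Cells grew 40–44 h at 37 °C, 5% CO2 before chemical addition. Activity analysed as signal increase over DMSO baseline.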

[15] = CCTE_Mundy_HCI_iCellGluta_NOG_NeuronCount: CCTE's Neurite Outgrowth Assay in iCellGluta cells for Neuron Count, Mundy Lab (AID 2284340; active = hit-call score of the fitted dose curve at least 0.9, where 1 is the maximum;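 also: cells fixed about 48 h after compound addition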)
Method in brief: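 Neuron count read by automated high-content imaging of Hoechst 33342 and betaIII-tubulin/Alexa Fluor-488 labelling in human iPSC glutamatergic neurons. Activity fitted relative to DMSO.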

[16] = CCTE_Mundy_HCI_iCellGluta_NOG_NeuriteCount: CCTE's Neurite Outgrowth Assay in iCellGluta cells for Neurite Count, Mundy Lab (AID 2284342; active = hit-call score of the fitted dose curve at least 0.9, where 1 is the maximum;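 also: chemical exposure about 48 hours starting 2 hours after plating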)
Method: CCTE_Mundy_HCI_iCellGluta_NOG is a multiplexed, cell-based-readout assay that uses iCell GlutaNeurons from FUJIFILM Cellular Dynamics, Inc. (FCDI), human glutamatergic enriched neurons derived from induced pluripotent stem (iPS) cells, with measurements taken at 50.33 hours after chemical dosing in a microplate: 96-well plate.CCTE_Mundy_HCI_iCellGluta_NOG_NeuriteCount is one of four components of the CCTE_Mundy_HCI_iCellGluta_NOG assay. It measures neurite outgrowth related to number of neurites using High Content Imaging of fluorescently labelled markers.Data from the assay component CCTE_Mundy_HCI_iCellGluta_NOG_NeuriteCount was analyzed at the endpoint CCTE_Mundy_HCI_iCellGluta_NOG_NeuriteCount in the positive analysis fitting direction relative to DMSO as the negative control and baseline of activity. Using a type of morphology reporter, loss-of-signal activity can be used to understand developmental effects.
Exposure starts 2 hours post-plating by adding 10 ul of the working solution to 90 ul of media in the wells for a 1/10 dilution. Forty-eight hours after chemical treatment cells are fixed by direct addition of 100 ul of warm (37C) Dulbecco's phosphate buffered saline (DPBS) fixative solution containing 8% paraformaldehyde, 8% sucrose, and 0.1% of 3 mg/ml Hoechst 33342 into each well. Primary antibodies are prepared by dilution in Immunocytochemical Staining Buffer (ISB), 10X Dulbecco's PBS, 0.1% Saponin, 5% Bovine Serum Albumin, 0.5% NaN3 (Sodium Azide) and betaIII-tubulin (rabbit anti-betaIII-tubulin, 1:800) followed by Alexa Fluor-488 secondary (1:500) to label neuronal cell bodies and neurites. A Cellomics ArrayScan VTi HCS Reader is used for automated image acquisition and analysis of neurite outgrowth.

[17] = CCTE_Deisenroth_5AR_NBTE_donor: CCTE's 5alpha-reductase NanoBRET Target Engagement Assay […], Deisenroth Lab (AID 2284319); conditions: actives raise or lower the signal
Method in brief: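 HEK293T cells transiently expressing SRD5A2-NanoLuc, exposed 5 h to chemicals (8 points, 10 nM - 29.9 uM), with testosterone tracer for the final 2 h. Donor luminescence at 460 nm read after Nano-Glo substrate plus extracellular NanoLuc inhibitor; bidirectional fit versus DMSO.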

[18] = CCTE_Deisenroth_5AR_NBTE_acceptor: CCTE's 5alpha-reductase NanoBRET Target Engagement Assay - Autofluorescence Screen, Deisenroth Lab (AID 2284321); conditions: actives raise or lower the signal;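 also: compound fluorescence in the acceptor channel under 460 nm excitation flags autofluorescence artifacts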
Method in brief: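 Acceptor-channel fluorescence flags artifacts, with excitation fixed at 460 nm. Nominal 100 uM chemical samples were read in triplicate runs, and signal changes were fitted in both directions relative to DMSO.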

SRD5A2 (gene 6716) = test: CCTE_Deisenroth_5AR_NBTE_ratio: CCTE's 5alpha-reductase NanoBRET Target Engagement Assay - Ratio, Deisenroth Lab (AID 2284322); conditions: actives raise or lower the signal
Method in brief: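 SRD5A2-NanoLuc HEK293T; cmpd 10 nM-29.9 uM, 3 h preinc + testosterone tracer 2 h; NanoBRET ratio 650/460; bidirectional fit vs DMSO.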

Measured: AC50

Sc1nc2ccccc2s1
inactive: [2] | [3] | [4] | [5] | [6] | [7] | [8]
active: [1] 5 µM | DIO3 (gene 1735) 61.3 µM

COC(=O)[C@]1(C)CCC[C@@]2(C)[C@H]1CC=C1C=C(C(C)C)CC[C@@H]12
active: DIO3 (gene 1735) 36 µM

CN(C)c1ccc(C(c2ccccc2)c2ccc(N(C)C)cc2)cc1
active: [1] 0.356 µM

CC1(C)S[C@@H]2[C@H](NC(=O)[C@H](N)c3ccccc3)C(=O)N2[C@H]1C(=O)O
inactive: [9] | [10] | [11] | [12] | [13] | [14] | [15] | [16]

CN(C)CCC(c1ccc(Cl)cc1)c1ccccn1 (stereo unspecified)
inactive: [9] | [10] | [11] | [12] | [13] | [14] | [15] | [16]

O=C(O)c1ccccc1C(=O)O
inactive: [2] | [3] | [4] | [5] | [6] | [7] | [8]

O=C(O)/C=C\C(=O)O
inactive: [17] | [18] | SRD5A2 (gene 6716)

NC(N)=Nc1nc(CSCCC(N)=NS(N)(=O)=O)cs1
inactive: [9] | [10] | [11] | [12] | [13] | [14] | [15] | [16]

Cc1cc2nc3c(=O)[nH]c(=O)nc-3n(C[C@H](O)[C@H](O)[C@H](O)CO)c2cc1C
inactive: [17] | [18]
active: SRD5A2 (gene 6716) 27.1 µM

CC1=NN(c2cc(Cl)c(S(=O)(=O)O)cc2Cl)C(=O)C1N=Nc1ccc(S(=O)(=O)O)cc1 (stereo unspecified)
inactive: [17] | [18]
active: SRD5A2 (gene 6716) 10 µM
